# Test results: PMC5540273 (PLoS ONE, 2017)
# “And” between values parts separate entries of the source, which are not always exact repeats. Equal values may be shown once. Read-outs that look alike come from different tables or passages of the source.
# Tests used:
# AKT3 = conditions: concentration: 1 μM, replicates: in singlicate, n = 1
# ALK = conditions: concentration: 1 μM, replicates: in singlicate; n = 1
# AMPK-alpha1 = tested on: T1, AMPK-alpha1; conditions: concentration: 1 μM, replicates: in singlicate, n = 1
# T1 construct: gene PRKAA1
# AMPK-alpha2 = tested on: T2, AMPK-alpha2; conditions: concentration: 1 μM, replicates: in singlicate; n = 1
# T2 construct: gene PRKAA2
# ANKK1 = conditions: concentration: 1 μM, replicates: in singlicate, n = 1
# ARK5 = tested on: T3, ARK5; conditions: concentration: 1 μM, replicates: in singlicate, n = 1
# T3 construct: gene NUAK1
# ASK1 = tested on: T4, ASK1; conditions: concentration: 1 μM, replicates: in singlicate, n = 1
# T4 construct: gene MAP3K5
# ASK2 = tested on: T5, ASK2; conditions: concentration: 1 μM, replicates: in singlicate, n = 1
# T5 construct: gene MAP3K6
# AURKA = conditions: concentration: 1 μM, replicates: in singlicate, n = 1
# AURKB = conditions: concentration: 1 μM, replicates: in singlicate, n = 1
# 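Further: KINOMEscan kinase panel screen.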
compound,measurement,setting,value
COc1ccc(-c2nc3n(c2-c2ccncc2)CCC3)cc1 [SKF-104493],%Inh,AKT3; 1 µM,19% and 0%
same,%Inh,ALK,0%
same,%Inh,AMPK-alpha1; 1 µM,11% and 9%
same,%Inh,AMPK-alpha2,0%
same,%Inh,ANKK1; 1 µM,0% and 16%
same,%Inh,ARK5; 1 µM,0% and 12%
same,%Inh,ASK1; 1 µM,0% and 2%
same,%Inh,ASK2; 1 µM,30% and 6%
same,%Inh,AURKA; 1 µM,16% and 23%
same,%Inh,AURKB; 1 µM,23% and 7%
Cc1cc(N2CCC(NS(=O)(=O)c3ccc(F)cc3)CC2)nc(Nc2cccc(C#N)c2)n1.O=C(O)C(F)(F)F [GSK1653537],%Inh,AKT3,0%
same,%Inh,ALK,7%
same,%Inh,AMPK-alpha1,0%
same,%Inh,AMPK-alpha2,20%
same,%Inh,ANKK1,3%
same,%Inh,ARK5,15%
same,%Inh,ASK1,0%
same,%Inh,ASK2,3%
same,%Inh,AURKA,0%
same,%Inh,AURKB,0%
Fc1cccc(COc2ccc(Nc3ncnc4nn5ccccc5c34)cc2Cl)c1 [GW689066],%Inh,AKT3,0%
same,%Inh,ALK,26%
same,%Inh,AMPK-alpha1,0%
same,%Inh,AMPK-alpha2,0%
same,%Inh,ANKK1,0%
same,%Inh,ARK5,11%
same,%Inh,ASK1,8%
same,%Inh,ASK2,0%
same,%Inh,AURKA,0%
same,%Inh,AURKB,0%
Fc1cccc(COc2ccc(Nc3ncnc4cc[nH]c34)cc2Cl)c1,%Inh,AKT3,0%
same,%Inh,ALK,0%
same,%Inh,AMPK-alpha1,4%
same,%Inh,AMPK-alpha2,0%
same,%Inh,ANKK1,40%
same,%Inh,ARK5,11%
same,%Inh,ASK1,11%
same,%Inh,ASK2,0%
same,%Inh,AURKA,16%
same,%Inh,AURKB,24%
Cn1ccc2ncnc(Oc3ccc(NC(=O)Nc4cccnc4)c(Cl)c3)c21,%Inh,AKT3,0%
same,%Inh,ALK,0%
same,%Inh,AMPK-alpha1,4%
same,%Inh,AMPK-alpha2,9%
same,%Inh,ANKK1,0%
same,%Inh,ARK5,3%
same,%Inh,ASK1,5%
same,%Inh,ASK2,0%
same,%Inh,AURKA,18%
same,%Inh,AURKB,47%
CC(C)(C)OC(=O)NC1CCCN(c2cc(-c3ccc4c(N)n[nH]c4c3)nc(N)n2)C1 (centres unmarked) [GSK2286096],%Inh,AKT3,0%
same,%Inh,ALK,36%
same,%Inh,AMPK-alpha1,0%
same,%Inh,AMPK-alpha2,0%
same,%Inh,ANKK1,7%
same,%Inh,ARK5,19%
same,%Inh,ASK1,0%
same,%Inh,ASK2,0%
same,%Inh,AURKA,52%
same,%Inh,AURKB,66%
Fc1cccc(COc2ccc(Nc3ncnc4sc(-c5ccc[nH]5)cc34)cc2Cl)c1 [GW707818],%Inh,AKT3,0%
same,%Inh,ALK,0%
same,%Inh,AMPK-alpha1,10%
same,%Inh,AMPK-alpha2,36%
same,%Inh,ANKK1,12%
same,%Inh,ARK5,6%
same,%Inh,ASK1,21%
same,%Inh,ASK2,0%
same,%Inh,AURKA,6%
same,%Inh,AURKB,0%
Nc1nc(-c2cccnc2)c(-c2ccnc3ccccc23)s1 [GW684083],%Inh,AKT3,0%
same,%Inh,ALK,22%
same,%Inh,AMPK-alpha1,23%
same,%Inh,AMPK-alpha2,20%
same,%Inh,ANKK1,5%
same,%Inh,ARK5,0%
same,%Inh,ASK1,0%
same,%Inh,ASK2,10%
same,%Inh,AURKA,0%
same,%Inh,AURKB,7%
O=C(Nc1ccccc1)Nc1ccc(Oc2ccc3nccn3n2)cc1,%Inh,AKT3,10%
same,%Inh,ALK,0%
same,%Inh,AMPK-alpha1,25%
same,%Inh,AMPK-alpha2,0%
same,%Inh,ANKK1,0%
same,%Inh,ARK5,0%
same,%Inh,ASK1,8%
same,%Inh,ASK2,0%
same,%Inh,AURKA,0%
same,%Inh,AURKB,68%
CN1c2ccc(-c3ccc(C(=O)NCCO)cc3)cc2-c2[nH]ncc2S1(=O)=O,%Inh,AKT3,12%
same,%Inh,ALK,44%
same,%Inh,AMPK-alpha1,16%
same,%Inh,AMPK-alpha2,0%
same,%Inh,ANKK1,0%
same,%Inh,ARK5,0%
same,%Inh,ASK1,34%
same,%Inh,ASK2,3%
same,%Inh,AURKA,0%
same,%Inh,AURKB,37%
CC(=O)Nc1n[nH]c2ncc(-c3ccccc3)cc12 [SB-548492],%Inh,AKT3,5%
same,%Inh,ALK,0%
same,%Inh,AMPK-alpha1,10%
same,%Inh,AMPK-alpha2,1%
same,%Inh,ANKK1,20%
same,%Inh,ARK5,0%
same,%Inh,ASK1,20%
same,%Inh,ASK2,23%
same,%Inh,AURKA,16%
same,%Inh,AURKB,17%
Oc1ccc2ncnc(Nc3ccc(OCc4ccccc4)cc3)c2c1 [GI262866],%Inh,AKT3,0%
same,%Inh,ALK,21%
same,%Inh,AMPK-alpha1,4%
same,%Inh,AMPK-alpha2,0%
same,%Inh,ANKK1,0%
same,%Inh,ARK5,15%
same,%Inh,ASK1,0%
same,%Inh,ASK2,7%
same,%Inh,AURKA,0%
same,%Inh,AURKB,21%
CCc1nc(-c2cccc(C)c2)c(-c2ccnc(NC(=O)c3ccccc3)c2)s1,%Inh,AKT3,0%
same,%Inh,ALK,27%
same,%Inh,AMPK-alpha1,16%
same,%Inh,AMPK-alpha2,1%
same,%Inh,ANKK1,0%
same,%Inh,ARK5,0%
same,%Inh,ASK1,9%
same,%Inh,ASK2,0%
same,%Inh,AURKA,17%
same,%Inh,AURKB,6%
O=C(Nc1ccccc1F)NC1CCN(c2ccnc(Nc3ccc(F)cc3)n2)C1 (centres unmarked) [GSK1379722],%Inh,AKT3,0%
same,%Inh,ALK,26%
same,%Inh,AMPK-alpha1,2%
same,%Inh,AMPK-alpha2,21%
same,%Inh,ANKK1,0%
same,%Inh,ARK5,12%
same,%Inh,ASK1,8%
same,%Inh,ASK2,16%
same,%Inh,AURKA,0%
same,%Inh,AURKB,38%
COc1ccc(-c2oc3ncnc(N)c3c2-c2ccc(OC)cc2)cc1 [SB-589132],%Inh,AKT3,0%
same,%Inh,ALK,32%
same,%Inh,AMPK-alpha1,0%
same,%Inh,AMPK-alpha2,10%
same,%Inh,ANKK1,0%
same,%Inh,ARK5,13%
same,%Inh,ASK1,11%
same,%Inh,ASK2,7%
same,%Inh,AURKA,0%
same,%Inh,AURKB,30%
O=C(Nc1n[nH]c2nc(-c3ccco3)c(Br)cc12)c1ccc(CN2CCCC2)cc1.O=C(O)[C@H](O)[C@@H](O)C(=O)O [SB-742352],%Inh,AKT3,8%
same,%Inh,ALK,0%
same,%Inh,AMPK-alpha1,0%
same,%Inh,AMPK-alpha2,8%
same,%Inh,ANKK1,0%
same,%Inh,ARK5,0%
same,%Inh,ASK1,0%
same,%Inh,ASK2,0%
same,%Inh,AURKA,0%
same,%Inh,AURKB,0%
Cl.Cn1ccc(-c2cccc(Nc3ccnc4cc(-c5nccs5)ccc34)c2)n1 [GW525701],%Inh,AKT3,0%
same,%Inh,ALK,28%
same,%Inh,AMPK-alpha1,0%
same,%Inh,AMPK-alpha2,14%
same,%Inh,ANKK1,8%
same,%Inh,ARK5,0%
same,%Inh,ASK1,9%
same,%Inh,ASK2,0%
same,%Inh,AURKA,0%
same,%Inh,AURKB,28%
